Active and inactive are the calls of the source. Calls come from the whole dose curve.
Experiment: qHTS drug screen for cell cycle checkpoint inhibitors in PARPi-resistant BRCA-mutant ovarian cancer cell lines. (AID 1963452)
Details: PEO1/OlaR viability, CellTiter-Glo luminescence, 96 h, stronger effect = lower value
From the text: Women's Malignancies Branch, Center for Cancer Research (CCR),
National Cancer Institute (NCI), National Institutes of Health (NIH), Bethesda, MD
Poly (ADP-ribose) polymerase inhibitors (PARPis) have changed the treatment paradigm in breast cancer gene (BRCA) - mutant high-grade serous ovarian carcinoma (HGSC). However, most patients eventually develop resistance to PARPis, highlighting an unmet need for improved therapeutic strategies. Using high-throughput drug screens, we identified ataxia telangiectasia and rad3-related protein/checkpoint kinase 1 (CHK1) pathway inhibitors as cytotoxic and further validated the activity of the CHK1 inhibitor (CHK1i) prexasertib in PARPi-sensitive and -resistant BRCA-mutant HGSC cells and xenograft mouse models. CHK1i monotherapy induced DNA damage, apoptosis, and tumor size reduction. We then conducted a phase 2 study (NCT02203513) of prexasertib in patients with BRCA-mutant HGSC. The treatment was well tolerated but yielded an objective response rate of 6% (1 of 17; one partial response) in patients with previous PARPi treatment. […] BRCA reversion mutation in previously PARPi-treated BRCA-mutant patients was not associated with resistance to CHK1i.
Among others, 1082 oncology drugs, both approved and investigational, were prioritized based on their status in clinical trial development. […] Drugs with average Z-AUC values less than -1.0 in all three cell lines were classified as "hits" resulting in 151 oncology drug hits. The screen also confirmed cross-resistance between olaparib and other PARPis (rucaparib, niraparib, and talazoparib) in PARPi-resistant PEO1/OlaR and PEO4.
[1] G. L. Lin, K. M. Wilson, M. Ceribelli, B. Z. Stanton, P. J. Woo, S. Kreimer, E. Y. Qin, X. Zhang, J. Lennon, S. Nagaraja, P. J. Morris, M. Quezada, S. M. Gillespie, D. Y. Duveau, A. M. Michalowski, P. Shinn, R. Guha, M. Ferrer, C. Klumpp-Thomas, S. Michael, C. McKnight, P. Minhas, Z. Itkin, E. H. Raabe, L. Chen, R. Ghanem, A. C. Geraghty, L. Ni, K. I. Andreasson, N. A. Vitanza, K. E.Warren, C. J. Thomas, M. Monje, Therapeutic strategies for diffuse midline glioma from high-throughput combination drug screening. Sci. Transl. Med. 11, (2019).
[2] T. M. Yamamoto, A. McMellen, Z. L. Watson, J. Aguilera, R. Ferguson, E. Nurmemmedov, T. Thakar, G. L. Moldovan, H. Kim, D. M. Cittelly, A. M. Joglar, E. P. Brennecke, H. Wilson, K. Behbakht, M. J. Sikora, B. G. Bitler, Activation of Wnt signaling promotes olaparib resistant ovarian cancer. Mol. Carcinog. 58, 1770 - 1782 (2019).
PROTOCOL TABLE (as described by Inglese J, Shamu CE and Guy RK. 2007)
SEQUENCE No. (e.g., 1, 2, 3, etc.); […] (e.g., Cells, Incubation, Reagent, etc.); VALUE; DESCRIPTION.
1; Compounds; 20nL; 1536-well white tissue culture-treated plates.
2; Cells; 5 uL; PEO1, PEO4, and PEO1/OlaR cells at 600 cells per well.
3; Incubation; 96 hr; 37C, 95% humidity, 5% CO2.
4; Reagent; 3 uL; CellTiter-Glo (Promega).
5; Incubation; 15 min; room temperature.
6; Detection; Luminescence, PHERAstar (BMG Labtech) plate reader.
NOTES (numbers refer to Sequence numbers above)
1. MIPE 5.0 compounds were acoustically dispensed by Echo Acoustic Liquid Handler (Beckman Coulter Life Sciences). Each compound was plated at an 11-point concentration range with 1:3 dilution. Bortezomib, a proteasome inhibitor (final concentration, 20 uM), was used as a positive.
2. PEO1, PEO4, and PEO1/OlaR were trypsinized and dispensed in 5 uLof growth medium using a Multidrop Combi dispenser at a density of 600 cells per well to allow compounds to be present during the exponential growth phase.
3. Plates were incubated for 96 hours at standard incubator conditions and covered by a stainless steel gasketed lid to prevent evaporation.
4. Three microliters of CellTiter-Glo (Promega) were added to each well.
5. Plates were incubated at room temperature for 15 min with a stainless-steel lid in place.
6. Luminescence readings were taken using PHERAstar (BMG Labtech). […]

[1] = measured here: PEO1 parental Z-AUC

Row | SMILES | Z-AUC | Z-AUC [1] | Z-AUC (measured here: PEO4 Z-AUC)
1 | CCCCCCCCCC(=O)N[C@@H](Cc1c[nH]c2ccccc12)C(=O)N[C@H](CC(N)=O)C(=O)N[C@@H](CC(=O)O)C(=O)N[C@@H]1C(=O)NCC(=O)N[C@@H](CCCN)C(=O)N[C@@H](CC(=O)O)C(=O)N[C@H](C)C(=O)N[C@@H](CC(=O)O)C(=O)NCC(=O)N[C@H](CO)C(=O)N[C@@H]([C@@H](C)CC(=O)O)C(=O)N[C@@H](CC(=O)c2ccccc2N)C(=O)O[C@@H]1C | -0.7 (inactive) | -0.476 | -0.85
2 | COc1ccc2c(OCc3nnc4ccc(-c5ccccc5)nn34)ccnc2c1 | -0.0998 (inactive) | 0.23 | 0.516
3 | Clc1ccc2ncc(-c3cccc(NC4CNC4)n3)n2c1 | -0.578 (inactive) | 0.128 | -0.613
4 | CCCNC(=O)Nc1ccc(Oc2ncnc3cc(OC)c(OC)cc23)cc1Cl | -0.498 (inactive) | -0.00236 | -0.53
5 | O=C(O)c1ccc2cc(-c3ccc(O)c(C45CC6CC(CC(C6)C4)C5)c3)ccc2c1 | -0.815 (inactive) | -1.55 | -1.16
6 | COc1ccc2c(c1)CC[C@@H](CN(C)CC(=O)O)[C@H]2c1ccccc1 | 0.47 (inactive) | 1.17 | 1.29
7 | c1nc2nc(Nc3ccc(N4CCOCC4)cc3)nc(NC3CCCCC3)c2[nH]1 | -0.117 (inactive) | 0.016 | -0.143
8 | Nc1cccc(-c2cc3c(Oc4cccc(O)c4)ncnc3[nH]2)c1 | -0.838 (inactive) | -0.58 | -0.859
9 | CC(C)(C)OC(=O)Nc1ccc(-c2cc(C(=O)NCCCCCCC(=O)NO)no2)cc1 | -0.0304 (inactive) | 0.0473 | 0.196
10 | CS(=O)(=O)N1CCN(Cc2cc3nc(-c4cccc5[nH]ncc45)nc(N4CCOCC4)c3s2)CC1 | 0.0585 (inactive) | 0.321 | 0.781
11 | CC(=O)SC[C@@H](C)C(=O)N1CCC[C@H]1C(=O)N[C@@H](Cc1ccccc1)C(=O)O | 0.0192 (inactive) | -0.242 | -0.303
12 | CN1c2cc(O)c(N=NC(N)=O)cc2CC1S(=O)(=O)O (configuration not stated) | 1.01 (inactive) | 0.677 | 1.13
13 | Cc1nc2cnc3ccc(C#Cc4cccnc4)cc3c2n1-c1ccc(C(C)(C)C#N)cc1 | -0.114 (inactive) | -0.259 | -0.412
14 | CCN1CCN(Cc2ccc(-c3cc4c(N[C@H](C)c5ccccc5)ncnc4[nH]3)cc2)CC1 | -1.03 (inactive) | 0.0439 | -0.489
